Experimental findings from ChEMBL document CHEMBL3988442, “University of Dundee, Small-Polar-MMV Screening Library” (2021) are described below.

Among all 48,000 compounds or so, about 13,000 (27%) showed an effect of 50% or more. The list shows a part of the results.

In this test the test system is Wolbachia pipientis. Description: Anti-Wolbachia Cell-Based Screen. It is filed as functional. Also on record: scale not given: in the data most compounds retested in dose-response had high values. To be noted: 5 µM.
For `CN(C(=O)c1ccccn1)c1nc2c(s1)CCc1c-2cnn1C`, the “Percent Effect” value is listed as -10.1%. Next, `Cc1cc(C)c(OCC(=O)NS(=O)(=O)c2cccnc2)c(C)c1`: -6.374%; `Cc1ncc(CN(C)C2CCCN(CCc3ccccc3)C2)n1C` (stereo not given): -4.655%; `COCCNC(=O)[C@@H]1CC[C@@H]2[C@@H](CCN2c2ncc(F)cn2)O1.O=C(O)C(F)(F)F`: -10.3%. Next, `NC(=O)C1CCN(C(=O)c2ccc(Cn3cc(Br)cn3)cc2)CC1`: -10.39%; `CSc1cc2c(cc1NC(=O)NCc1ccncc1)OCCO2`: 0.1832%. Next, `CCN(CCn1cccn1)C(=O)CN1C(=O)OC[C@@H]1c1ccccc1`: -1.306%; `COc1ccc(CN2CCC3(CCCNC3)C2)cc1Cn1cccn1` (stereo not given): -22.52%. As for `N#Cc1cc(NC(=O)c2ccsc2)ccc1N1CCC(O)CC1`, the “Percent Effect” value is listed as -1.175%. On to `CN(C)CCN(Cc1ccc(Cl)cc1)C(=O)c1cnccn1`, for which the “Percent Effect” value is listed as -5.634%. Next, `CCN(CC)C(=O)NCCc1ccn(-c2ccccc2)n1`: 134.9%; `CC(C)c1nnc2n1CCN(CCC(=O)Nc1sccc1C#N)C2`: 103.7%.

Turning to `O=c1[nH]c(CN2CCOC(Cn3cccn3)C2)nc2ccccc12` (stereo not given), the “Percent Effect” value stood at 108.3%.

In the case of `CC(C)CC(=O)Nc1ccc2c(c1)ncn2CC(=O)NCCN(C)C`, the “Percent Effect” value worked out at 122%.

On to `Cc1nc(C)n(CC2CCCN(CCC(=O)N3CCCCC3)C2)n1` (stereo not given), for which the “Percent Effect” value is -10.32%.

Take `CN(C)CCNC(=O)Nc1cccc(C[S+]([O-])Cc2ccccc2)c1` (stereo not given): the “Percent Effect” value was -3.662%.

Regarding `Cc1csc(CN2C[C@@H]3COC[C@]3(COCC(=O)N(C)C)C2)n1.O=C(O)C(F)(F)F`, the “Percent Effect” value amounted to 103.7%. Next, `CC(C)CNc1nc2c(cc1C(=O)NCC1CC1)CCNCC2`: 3.893%; `COc1cc(NC(=O)N(C)CCC2CC2)ncn1`: 6.653%; `Cc1ccc(S(=O)(=O)N2CCC3(CC(C(=O)NCC4CC4)=NO3)C2)cc1` (stereo not given): -17.63%. Consider `COc1cc(CCO)c(OC)c2c1OCO2`, for which the “Percent Effect” value is reported as -4.361%. Next, `Cc1nn(C)cc1-c1cncn1CCN(C)C1CCCC1.Cl`: 82.1%; `COCC1CCN(CCOc2ccc(C#N)cc2OC)CC1`: -11.6%; `O[C@H]1[C@H](NCCSc2ccccn2)c2ccccc2C12CCNCC2`: -1.82%. As for `Cc1ccc(C(=O)N2CC(C(N)=O)O[C@H](C)C2)c(F)c1` (stereo not given in full), the “Percent Effect” value is -9.152%. Next, `O=C(N1CCOCC(O)C1)C1(c2ccc(Cl)cc2)CCC1` (stereo not given): -14.09%; `COc1cccc([C@H]2CN(C(=O)c3scc4c3CCCC4)C[C@@H]2N)c1`: -10.32%; `Cc1cccc(N2CCCC2c2nc(C)ncc2CN(C)C)n1` (stereo not given): 143.5%.

In the case of `CCNc1nc2c(s1)C(=O)CN(C(=O)NCCc1ccccc1)C2`, the “Percent Effect” value is recorded as -10.47%. Next, `COC(=O)CCN1CCCC1c1ccccc1Cl` (stereo not given): -1.683%; `Cc1cnc(N2C[C@@H]3[C@@H](C2)OCC(=O)N3CC(C)C)nc1.O=C(O)C(F)(F)F`: -17.14%.

For `COCCC1(CNC(=O)NCC2CN(C)CCN2C)CCC1` (stereo not given), the “Percent Effect” value was -22.96%. Next, `O=C(CC1CC1)N1CCC(O)(CN2CCN(c3ccccc3)CC2)C1` (stereo not given): 113.7%. Next, `Cc1nc(C)n(CC2CCCN2Cc2ncc(-c3ccccc3)o2)n1` (stereo not given): 119.8%. Next, `COc1ccc(NC(=O)c2ccoc2C)c(N2CCN(C(C)=O)CC2)n1`: 0.9885%; `C=Cc1cccc(CN2C[C@@H](CN(C)CC)[C@@H](CO)C2)c1`: -5.546%; `CN(Cc1ccon1)C(=O)C1CC(=O)N(Cc2ccncc2)C1` (stereo not given): 7.553%. On to `CN(C)CC1CN(Cc2ccc3c(c2)OCO3)Cc2nccn2C1.O=C(O)C(F)(F)F.O=C(O)C(F)(F)F` (stereo not given), for which the “Percent Effect” value is 4.386%. Next, `O=C(C1CCCO1)N1CCC(Cn2cc(C3CCCC3)nn2)CC1` (stereo not given): -6.289%; `OC(COCc1cccs1)CN1CCC(c2ccn[nH]2)CC1` (stereo not given): -8.119%. `CCN1CC2(CC1=O)CN(C(=O)NC(C)C)CCN(C(=O)C(C)C)C2` (stereo not given): the “Percent Effect” value is listed as 117.3%.

Regarding `CCC1CN(C(=O)c2cnc(-c3cnn(C)c3)s2)CCO1` (stereo not given), the “Percent Effect” value is listed as -21.53%.

In the case of `Cn1cc(C(=O)N2CCOc3ccccc32)ccc1=O`, the “Percent Effect” value is -9.078%.

In the case of `CS(=O)(=O)N1C[C@@H]2CC[C@H](C1)N(C(=O)CCc1n[nH]c3c1CCCC3)C2`, the “Percent Effect” value came to -4.237%.

On to `Cn1ccc2ccc(C(=O)N3CCN(C(=O)N4CCOCC4)CC3)cc21`, for which the “Percent Effect” value is listed as 0.8109%. Next, `COc1cc(C)c(CNC(C)c2csc(C)n2)cc1OC` (stereo not given): -9.97%; `O=C(O)c1ccccc1C1CCN(C2Cc3ccccc3C2)C1` (stereo not given): 0.3893%.

In the case of `CC(C)NC(=O)Nc1ccc2c(c1)ncn2CC(=O)NCCN(C)C`, the “Percent Effect” value was 117%.

Take `COc1ccnc(N(C)Cc2ccco2)n1`: the “Percent Effect” value is reported as 6.13%.

For `CCC(=O)N1CCCCC1c1nc(CN(C)C(C)=O)cc(N(C)C)n1` (stereo not given), the “Percent Effect” value is recorded as 86.02%. In the case of `Cc1cnc(-c2nc(O)c3c(n2)CN(C(=O)C2CC2)CC3)cn1`, the “Percent Effect” value is 165.3%. Take `Cc1nc(CNC(C)c2cccc(S(=O)(=O)N(C)C)c2)no1` (stereo not given): the “Percent Effect” value is -7.216%. Next, `CCc1nccn1C1CCCN(C(=O)c2ccc3c(c2)OCCO3)C1` (stereo not given): 89.9%; `CC(=O)N1N=C(c2ccco2)OC1C(=O)NCCc1ccc(O)cc1` (stereo not given): 112.2%. On to `Cc1ncnc(NCc2cc3n(n2)CCCN(S(C)(=O)=O)C3)c1C`, for which the “Percent Effect” value is 3.244%. Next, `CN(C)S(=O)(=O)c1ccc(CSCC(=O)NC(C)(C)C)o1`: -7.197%. Next, `CCc1nc(CN2CCCC(NCc3ccc(C(N)=O)cc3)C2)no1` (stereo not given): -8.136%. Next, `Cc1ccc(-c2cc(C)nc(C3CCCN3S(C)(=O)=O)n2)cc1` (stereo not given): 112.5%. `Cc1[nH]nc(CCC(=O)NCC2COc3ccccc3C2)c1C` (stereo not given): the “Percent Effect” value is listed as -76.22%. Next, `Cc1cc(-c2nccs2)nc(C2CCN(Cc3ccccn3)CC2)n1`: 103.9%. On to `Cc1ccc2cc(C(=O)N3CCCN(C)CC3)ccc2n1`, for which the “Percent Effect” value was 16.24%. Next, `COc1ccccc1N1CCC(N2CCOC(C(F)(F)F)C2)CC1` (stereo not given): 10.11%; `CC(Cc1ccccc1F)NC(=O)CCc1nc(-c2nnc[nH]2)no1` (stereo not given): 5.01%.

Take `CC(C)S(=O)(=O)C(C)C(=O)NCc1ccccc1COc1ccccc1` (stereo not given): the “Percent Effect” value stood at 92.84%.

Consider `O=C(C1CC1)N1CCCCCC1C1CCN(c2ncccn2)CC1` (stereo not given), for which the “Percent Effect” value is -21.65%. Next, `CN(C)c1cnn(CC(=O)N2CCCCCC2)c(=O)c1`: 2.501%; `Cc1cccc(-c2nc(C)nn2CN2CCN(c3ncccn3)CC2)c1`: -20.31%.

With `COc1ccc(NC(=O)C2OC(c3cccs3)=NN2C(C)=O)cc1OC` (stereo not given), the “Percent Effect” value amounted to 133.2%. Next, `CC(C)n1c2ccccc2c2c1cc(C(=O)N(C)C)n2S(C)(=O)=O`: 91.91%; `O=C(c1cnccn1)N1C[C@@H](c2ccccc2)[C@@]2(CCNC2=O)C1`: -14.79%. Next, `Cc1ccc(C(C)N(C)CCS(=O)(=O)CCC(N)=O)cc1` (stereo not given): 1.361%; `CN(CCS(C)(=O)=O)C1CCCN(Cc2noc(C3CC3)n2)C1` (stereo not given): 107.2%. Next, `O=c1n(Cc2ccc(F)cc2)nc2ncccn12`: 93%; `O=C(C[S+]([O-])Cc1ccc(Cl)cc1Cl)N1CCc2sccc2C1` (stereo not given): -26.03%; `CCCn1nc2c(cc1=O)CN(Cc1cc(C)on1)CC2`: -1.057%. `Cc1cc(NC(=O)N(CCC#N)CCCN(C)C)ccc1F`: the “Percent Effect” value came out at -0.7911%. Next, `Cc1cccc(C(C)(C)CNc2cn[nH]c(=O)c2Cl)c1`: 26.78%; `Cc1ccc(S(=O)(=O)N2CCN(CCC#N)CC2)s1`: 7.923%; `CC(Sc1nnnn1C1CCOCC1)C(F)(F)F` (stereo not given): 4.015%. Next, `CN(CCNC(=O)Nc1nccs1)Cc1ccc(F)cc1`: 98.5%; `CCNC(=O)CNS(=O)(=O)c1cc(Br)ccc1F`: -3.098%.

`Fc1cccc(N2C[C@H]3CCN(c4cccnc4)C[C@H]3C2)c1.O=C(O)C(F)(F)F`: the “Percent Effect” value is 6.711%. In the case of `O=C(NCC1CCSCC1)N(CCCO)C1CCc2ccccc21` (stereo not given), the “Percent Effect” value was 6.335%. With `CCCN(Cc1cccnc1)C(=O)C1CCNC1` (stereo not given), the “Percent Effect” value is -6.629%. Next, `CCNC(=O)CNS(=O)(=O)Cc1cc(-c2ccccc2)no1`: -10.1%; `Cc1nn(C)c(Oc2cccnc2)c1NC(=O)C1CCCO1` (stereo not given): 5.234%; `CN1N=C(C(=O)N2CCN(c3ncccn3)CC2)CCC1=O`: 16.67%. Next, `CCC(=O)N1CCCC(C(=O)NCc2noc(Cc3ccccc3)n2)C1` (stereo not given): 1.423%; `CCN(CC)CCNC(=O)c1cnc(-c2ccccc2)nc1`: 14.16%; `Cc1nc(CN2CCC2(CCCc2ccccn2)C(=O)N(C)C)co1` (stereo not given): 74.52%.

As to `COCCN1CCC2(CC1)CC(NCc1cncn1C)c1ccccc12.O=C(O)C(F)(F)F.O=C(O)C(F)(F)F` (stereo not given), the “Percent Effect” value is -4.638%.

Regarding `Cc1ccc(CN2CC3(CCN(C(=O)C4CC4)CC3)CC2C(=O)O)o1` (stereo not given), the “Percent Effect” value amounted to -15.03%.

As for `Cc1csc(NC(=O)[C@@H]2C[C@H]3[C@H](CCN3c3ncccn3)O2)n1.O=C(O)C(F)(F)F`, the “Percent Effect” value is recorded as 118%. Next, `Cc1nc(C2CCCN(C(=O)CO)C2)cc(N2CCOCC2)n1` (stereo not given): -8.444%. Next, `COCC(=O)N1CC[C@H]2C[C@@H](c3nnc(C4CC4)o3)O[C@@H]2C1`: -4.608%.
